# Results filed as inconclusive are left out. Entries that show only a call come without a potency. Active and inactive are the calls of the source. Unless noted, calls come from the whole dose curve.
# Assays:
# [1] = qHTS for Inhibitors of the Functional Ribonucleoprotein Complex (vRNP) of Lassa (LASV) Arenavirus: LASV Primary Screen - GLuc reporter signal (AID 1347082; calls by dose curve; tested in HEK293 reporter line; note: nearly all actives have a fitted effect of over 60% in size; note: potency is the fitted concentration of half-maximal effect)
# [2] = qHTS for Inhibitors of the Functional Ribonucleoprotein Complex (vRNP) of Lassa (LASV) Arenavirus: Viability assay - alamar blue signal for LASV Primary Screen (AID 1347083; calls by dose curve; tested in HEK293 reporter line; note: nearly all actives have a fitted effect of over 80% in size; note: potency is the fitted concentration of half-maximal effect)
# [3] = qHTS for Inhibitors of the Functional Ribonucleoprotein Complex (vRNP) of Lymphocytic Choriomeningitis Arenaviruses (LCMV): Viability assay - alamar blue signal for LCMV Primary Screen (AID 1347085; calls by dose curve; tested in HEK293 reporter line; note: nearly all actives have a fitted effect of over 80% in size; note: potency is the fitted concentration of half-maximal effect)
# [4] = biological target: Nucleoprotein (Lymphocytic choriomeningitis virus (strain Armstrong)) (UniProt P09992); assay: qHTS for Inhibitors of the Functional Ribonucleoprotein Complex (vRNP) of Lymphocytic Choriomeningitis Arenaviruses (LCMV): LCMV Primary Screen - GLuc reporter signal (AID 1347086); note: nearly all actives have a fitted effect of over 70% in size; note: potency is the fitted concentration of half-maximal effect
# Chain of Nucleoprotein (Lymphocytic choriomeningitis virus (strain Armstrong)) (P09992 whole entry, looked up): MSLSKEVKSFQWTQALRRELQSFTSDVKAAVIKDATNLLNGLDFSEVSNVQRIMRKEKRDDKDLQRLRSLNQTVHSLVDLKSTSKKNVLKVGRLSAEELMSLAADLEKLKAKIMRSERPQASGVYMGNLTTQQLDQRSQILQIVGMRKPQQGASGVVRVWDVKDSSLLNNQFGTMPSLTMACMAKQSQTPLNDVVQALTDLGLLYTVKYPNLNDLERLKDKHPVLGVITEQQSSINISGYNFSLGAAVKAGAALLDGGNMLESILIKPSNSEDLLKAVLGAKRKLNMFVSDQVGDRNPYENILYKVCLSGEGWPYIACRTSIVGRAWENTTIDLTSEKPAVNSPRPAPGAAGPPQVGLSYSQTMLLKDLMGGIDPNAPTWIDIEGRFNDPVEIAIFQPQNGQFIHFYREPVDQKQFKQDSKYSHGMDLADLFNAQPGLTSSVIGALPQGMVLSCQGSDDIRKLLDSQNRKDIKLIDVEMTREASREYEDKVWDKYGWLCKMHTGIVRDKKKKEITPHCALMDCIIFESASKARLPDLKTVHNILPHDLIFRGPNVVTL
# [5] = Primary qHTS for inhibitors of SARS-S pseudo-typed particle cell entry (AID 1479145); note: nearly all actives have a fitted effect of over 45% in size; note: potency is the fitted concentration of half-maximal effect
# [6] = Primary qHTS for Huh7 cytotoxicity: counterscreen for inhibitors of MERS-S pseudotyped particle cell entry (AID 1479147); details: outcome: dose series up to 57.1 µM unless noted
# [7] = Primary qHTS for inhibitors of MERS-S pseudo-typed particle cell entry (AID 1479149); note: nearly all actives have a fitted effect of over 60% in size; note: potency is the fitted concentration of half-maximal effect
# [8] = Primary qHTS for Vero E6 cytotoxicity: counterscreen for inhibitors of SARS-S pseudo-typed particle cell entry (AID 1479150); details: outcome: dose series up to 57.1 µM unless noted
# [9] = Cytotoxicity counterscreen for inhibitors of SARS-CoV-2 cell entry (AID 1645845); note: nearly all actives have a fitted effect of over 50% in size
# Procedure, shortened: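 48 h compound treatment (after 1 h preincubation), HEK293-ACE2 cells, 37 C/5% CO2; ATP luminescence endpoint; normalized to cell wells and media blanks.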
# [10] = Primary qHTS to identify inhibitors of SARS-CoV-2 cell entry (AID 1645846); details: activity change, negative = inhibition: at 57.1 µM (top of the series) unless noted; note: nearly all actives have a fitted effect of over 45% in size
# Procedure, shortened: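 HEK293 cells stably expressing human ACE2, pre-treated 1 h with compound, then infected with MLV particles pseudotyped with Wuhan-Hu-1 spike (C-terminal 19-aa truncation). Luciferase luminescence after 48 h at 37 °C, normalised to spike PP and bald PP.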
# [11] = Validation screen for inhibitors of Lassa infection (AID 463096)
# [12] = Inducers of the Endoplasmic Reticulum Stress Response (ERSR) in human glioma: Validation (AID 504836; active = well fitted curve in the direction sought with a large enough effect; an effect the other way counts as inactive or inconclusive)
# Procedure, shortened: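 ERSR induction read as luciferase luminescence (Bright-Glo, 10 min at room temperature) in stably transfected human U87-MG glioma cells exposed to compounds for 16 h, using GRP78 as sensor.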
# [13] = biological target: Cytochrome P450 3A4 (Homo sapiens) (UniProt P08684); assay: qHTS Assay for Activators of Cytochrome P450 3A4 (AID 885; active = well fitted curve in the direction sought with a large enough effect; an effect the other way counts as inactive or inconclusive; note: nearly all actives have a fitted effect of over 65% in size)
# Chain of Cytochrome P450 3A4 (Homo sapiens) (P08684 whole entry, looked up): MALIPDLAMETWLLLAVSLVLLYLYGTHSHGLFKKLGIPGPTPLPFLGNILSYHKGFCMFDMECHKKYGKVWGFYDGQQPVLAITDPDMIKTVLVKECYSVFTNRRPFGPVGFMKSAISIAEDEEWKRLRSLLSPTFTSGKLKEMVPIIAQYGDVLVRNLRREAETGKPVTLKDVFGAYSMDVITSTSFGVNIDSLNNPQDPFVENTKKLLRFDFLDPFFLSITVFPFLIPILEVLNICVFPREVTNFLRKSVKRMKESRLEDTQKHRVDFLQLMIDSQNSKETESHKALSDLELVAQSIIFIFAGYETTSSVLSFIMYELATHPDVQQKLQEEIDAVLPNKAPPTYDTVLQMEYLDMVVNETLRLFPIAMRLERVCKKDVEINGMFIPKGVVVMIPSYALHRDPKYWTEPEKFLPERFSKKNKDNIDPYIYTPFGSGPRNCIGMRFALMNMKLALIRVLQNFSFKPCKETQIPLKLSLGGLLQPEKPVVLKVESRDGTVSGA
# Procedure, shortened: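 Signal was normalized against complete inhibition by 57 uM ketoconazole. The reaction used 20nM CYP3A4 with 25uM Luciferin-PPXE, 10-min compound preincubation and a 60-min NADPH-supported step at RT.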
# [14] = Confirmatory qHTS to identify inhibitors of SARS-CoV-2 cell entry (AID 1645844); note: potency is the fitted concentration of half-maximal effect; nearly all actives have a fitted effect of over 45% in size
# Procedure, shortened: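 Luminescence from a luciferase reporter, read 48 hr after pseudotyped-particle addition, gives entry signal, normalised to spike-bearing PP wells and bald PP lacking fusion protein wells. Cells are Expi293F stably expressing human ACE2, compound-pretreated 1 hr.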
# [15] = VSVG counterscreen qHTS to identify inhibitors of SARS-CoV-2 cell entry (AID 1645847); note: potency is the fitted concentration of half-maximal effect; nearly all actives have a fitted effect of over 65% in size
# Procedure, shortened: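 HEK293-ACE2 cells (Expi293F, human ACE2) pretreated 1 h with compound, then infected with MLV-based VSV-G pseudotyped particles for 48 h at 37 C; luciferase luminescence normalized to VSV-G PP and bald PP wells.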
# [16] = biological target: Alpha-galactosidase (Coffea arabica) (UniProt Q42656); assay: Counterscreen for Glucocerebrosidase Inhibitors: qHTS Assay for Coffee Bean alpha-Galactosidase at pH 5.9 (AID 998; active = well fitted curve in the direction sought with a large enough effect; an effect the other way counts as inactive or inconclusive)
# Chain of Alpha-galactosidase (Coffea arabica) (Q42656 whole entry, looked up): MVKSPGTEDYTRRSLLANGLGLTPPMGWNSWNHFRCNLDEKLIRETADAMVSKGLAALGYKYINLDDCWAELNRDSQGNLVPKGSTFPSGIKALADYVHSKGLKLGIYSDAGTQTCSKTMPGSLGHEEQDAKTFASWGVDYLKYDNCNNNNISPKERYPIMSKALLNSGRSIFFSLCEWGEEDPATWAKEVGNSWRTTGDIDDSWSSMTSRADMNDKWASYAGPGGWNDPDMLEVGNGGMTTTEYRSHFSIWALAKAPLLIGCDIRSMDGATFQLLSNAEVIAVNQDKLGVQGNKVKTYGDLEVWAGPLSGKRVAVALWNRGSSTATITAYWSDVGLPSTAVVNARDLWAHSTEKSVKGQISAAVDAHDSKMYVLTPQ
# Procedure, shortened: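 Compounds were titrated from 0.7 nM to 77 uM against green coffee bean alpha-galactosidase (2 nM) using 80 uM fluorogenic 4-methylumbelliferyl substrate. After 20 min at room temperature, reactions were stopped at pH 10 and read by fluorescence.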
# [17] = biological target: Alpha-galactosidase (Coffea arabica) (UniProt Q42656); assay: Counterscreen for Glucocerebrosidase Inhibitors: qHTS Assay for Coffee Bean alpha-Galactosidase at pH 4.5 (AID 957; active = well fitted curve in the direction sought with a large enough effect; an effect the other way counts as inactive or inconclusive)
# Procedure, shortened: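 Coffee bean enzyme (2 nM) with 80 uM 4-methylumbelliferyl alpha-D-galactopyranoside in 50 mM citric acid, 0.005% Tween-20, pH 4.5, 20 min at room temperature; compounds 0.7 nM–77 uM. Stopped at pH 10, fluorescence 365/440 nm; AC50 from Hill fits.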
smiles,measurement,setting,value
CC(C)[N+]1(C)[C@@H]2CC[C@H]1CC(OC(=O)C(CO)c1ccccc1)C2 (some centres not stated),Potency,[1],inactive
same,Potency,[2],inactive
same,Potency,[3],inactive
same,Potency,[4],inactive
same,Potency,[5],inactive
same,outcome,[6],inactive
same,Potency,[7],inactive
same,outcome,[8],inactive
same,Potency,[9],inactive
same,"activity change, negative = inhibition",[10],2.78%
N[C@H](CO)C(=O)O,Potency,[11],inactive
same,outcome,[12],inactive
same,Potency,[1],inactive
same,Potency,[2],inactive
same,Potency,[3],inactive
same,Potency,[4],inactive
same,Potency,[5],inactive
same,outcome,[6],inactive
same,Potency,[7],inactive
same,outcome,[8],inactive
same,Potency,[9],inactive
NC[C@H]1O[C@H](O[C@H]2[C@@H](O)[C@@H](O[C@H]3O[C@H](CO)[C@@H](O)[C@H](N)[C@@H]3O)[C@H](N)C[C@@H]2N)[C@H](N)C[C@H]1O,Potency,[1],inactive
same,Potency,[2],inactive
same,Potency,[3],inactive
same,Potency,[4],inactive
same,"activity change, negative = inhibition",[5],-1.32% [at 11.4 µM] (inactive)
same,outcome,[6],inactive [at 11.4 µM]
same,outcome,[7],inactive [at 11.4 µM]
same,outcome,[8],inactive [at 11.4 µM]
same,"activity change, negative = inhibition",[10],-15.5% [at 11.3 µM]
CCC(NC(C)C)C(O)c1ccc(O)c(O)c1 (configuration not stated),Potency,[11],inactive
same,outcome,[12],inactive
same,Potency,[1],inactive
same,Potency,[2],inactive
same,Potency,[3],inactive
same,Potency,[4],inactive
same,Potency,[5],inactive
same,outcome,[6],inactive
same,Potency,[7],inactive
same,outcome,[8],inactive
same,"activity change, negative = inhibition",[10],-5.57%
CC(C=CC=C(C)C=CC1=C(C)CCCC1(C)C)=CC=CC=C(C)C=CC=C(C)C=CC1=C(C)CCCC1(C)C,Potency,[1],inactive
same,Potency,[2],inactive
same,Potency,[3],inactive
same,Potency,[4],inactive
same,outcome,[5],inactive [at 0.573 µM]
same,outcome,[6],inactive [at 0.573 µM]
same,outcome,[7],inactive [at 0.573 µM]
same,"activity change, negative = cytotoxicity",[8],0.415% [at 0.573 µM] (inactive)
same,outcome,[9],inactive [at 0.702 µM]
same,"activity change, negative = inhibition",[10],-7.48% [at 0.702 µM]
CCCCCCCC(=O)O,Potency,[1],inactive
same,Potency,[2],inactive
same,Potency,[3],inactive
same,Potency,[4],inactive
same,Potency,[5],inactive
same,outcome,[6],inactive
same,Potency,[7],inactive
same,outcome,[8],inactive
same,Potency,[9],inactive
same,"activity change, negative = inhibition",[10],1.02%
CC1=C(/C=C/C(C)=C/C=C/C(C)=C\C(=O)O)C(C)(C)CCC1,Potency,[11],inactive
same,outcome,[12],inactive
same,Potency,[1],inactive
same,Potency,[2],inactive
same,Potency,[3],inactive
same,Potency,[4],inactive
same,Potency,[5],inactive
same,outcome,[6],inactive
same,Potency,[7],inactive
same,outcome,[8],inactive
same,Potency,[9],inactive
same,Potency,[10],inactive
same,"activity change, negative = inhibition",[10],-7.39%
CCCNS(=O)(=O)Nc1ncnc(OCCOc2ncc(Br)cn2)c1-c1ccc(Br)cc1,Potency,[1],inactive
same,Potency,[2],inactive
same,Potency,[3],inactive
same,Potency,[4],inactive
same,outcome,[6],inactive
same,Potency,[7],inactive
same,outcome,[8],inactive
same,Potency,[9],inactive
COC(=O)C[C@](O)(CCCC(C)(C)O)C(=O)O[C@@H]1C(OC)=C[C@]23CCCN2CCc2cc4c(cc2[C@H]13)OCO4,Potency,[13],inactive
same,Potency,[1],inactive
same,Potency,[2],inactive
same,Potency,[3],inactive
same,Potency,[4],inactive
same,Potency,[5],3160 nM (active)
same,outcome,[6],inactive
same,Potency,[7],891 nM (active)
same,Potency,[14],136 nM (active)
same,Potency,[9],inactive
same,Potency,[15],68.1 nM (active)
CCOC(=O)[C@@H](N)Cc1ccc(-c2cc(O[C@H](c3ccc(Cl)cc3-n3ccc(C)n3)C(F)(F)F)nc(N)n2)cc1,Potency,[1],inactive
same,Potency,[2],inactive
same,Potency,[3],inactive
same,Potency,[4],inactive
same,Potency,[5],inactive
same,outcome,[6],inactive
same,Potency,[7],inactive
same,outcome,[8],inactive
same,Potency,[9],inactive
same,Potency,[15],19200 nM (active)
Nc1ncnc2c1ncn2[C@@H]1O[C@H](COP(=O)(O)OP(=O)(O)OP(=O)(O)O)[C@@H](O)[C@H]1O,Potency,[1],inactive
same,Potency,[2],inactive
same,Potency,[3],inactive
same,Potency,[4],inactive
same,outcome,[5],inactive [at 0.573 µM]
same,"activity change, negative = cytotoxicity",[6],-18.7% [at 0.573 µM] (inactive)
same,"activity change, negative = inhibition",[7],-11.5% [at 0.573 µM] (inactive)
same,"activity change, negative = cytotoxicity",[8],-8.27% [at 0.573 µM] (inactive)
same,"activity change, negative = cytotoxicity",[9],-13.7% [at 0.702 µM] (inactive)
O=C1CCC(C(=O)O)N1 (configuration not stated),Potency,[1],inactive
same,Potency,[2],inactive
same,Potency,[3],inactive
same,Potency,[4],inactive
same,Potency,[5],inactive
same,outcome,[6],inactive
same,Potency,[7],inactive
same,outcome,[8],inactive
same,Potency,[9],inactive
same,"activity change, negative = inhibition",[10],-17.5%
O=C(Nc1c(Cl)cncc1Cl)c1ccc(OC(F)F)c(OCC2CC2)c1,Potency,[1],inactive
same,Potency,[2],inactive
same,Potency,[3],inactive
same,Potency,[4],inactive
same,Potency,[5],inactive
same,outcome,[6],inactive
same,Potency,[7],inactive
same,outcome,[8],inactive
same,Potency,[9],inactive
same,"activity change, negative = inhibition",[10],-7.18%
Nc1cc(Cl)c(NC2=NCCN2)c(Cl)c1,outcome,[16],inactive
same,Potency,[11],inactive
same,outcome,[12],inactive
same,Potency,[1],inactive
same,Potency,[2],inactive
same,Potency,[3],inactive
same,Potency,[4],inactive
same,Potency,[5],inactive
same,outcome,[6],inactive
same,Potency,[7],inactive
same,outcome,[8],inactive
same,Potency,[9],inactive
COc1c(OCCCN2CCOCC2)ccc2c3n(c(=NC(=O)c4cnc(N)nc4)nc12)CCN3,Potency,[1],1500 nM (active)
same,Potency,[2],298 nM (active)
same,Potency,[3],1060 nM (active)
same,Potency,[4],2980 nM (active)
same,"activity change, negative = cytotoxicity",[6],3.49% [at 11.4 µM] (inactive)
same,Potency,[7],3550 nM (active)
same,"activity change, negative = cytotoxicity",[8],-14.8% [at 11.4 µM] (inactive)
same,Potency,[14],312 nM (active)
same,Potency,[15],2780 nM (active)
N[C@@H](CC(=O)O)C(=O)O,outcome,[17],inactive
same,outcome,[16],inactive
same,Potency,[11],inactive
same,outcome,[12],inactive
same,Potency,[1],inactive
same,Potency,[2],inactive
same,Potency,[3],inactive
same,Potency,[4],inactive
same,"activity change, negative = inhibition",[5],-20.9% [at 5.34 µM] (inactive)
same,outcome,[6],inactive [at 5.34 µM]
same,outcome,[7],inactive [at 5.34 µM]
same,"activity change, negative = cytotoxicity",[8],2.41% [at 5.34 µM] (inactive)
same,outcome,[9],inactive [at 5.25 µM]
same,outcome,[10],inactive [at 5.25 µM]
